Among the test systems are NCI-H23 lung; NCI-H322M lung; HOP-62 NSCLC; NCI-H460 lung; HOP-92 NSCLC; NCI-H522 lung; A549/ATCC NSCLC; 786-0 renal; COLO 205 colon; DU-145 prostate; K-562 leukemia; MALME-3M melanoma; MDA-MB-231 breast; RXF 393 renal; SF-268 CNS; SF-295 CNS; SF-539 CNS; UACC-257 melanoma; M14 melanoma.
Common to all, as to assay: NCI-60 one-dose screen, 48 h (100 = growth as untreated, 0 = no growth, -100 = all killed)
Holding throughout (settings): 10 µM unless noted

This passage reports growth results from PubChem BioAssay (NCI).

Structures are written as SMILES. About 83,000 compounds went through this panel and 20% of them were active in at least one assay; those are over-represented in the sample as a whole.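 A percent growth of 40 corresponds to 60% growth inhibition; 0 means no net growth; -100 means all cells died. Active threshold: below 10.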 Unmarked numbers belong to inactive results. Activity calls are given as the source filed them.

Take `COc1cc(NCC(=O)Nc2cc(Nc3cccc(C(F)(F)F)c3)ncn2)c(Cl)c(OC)c1Cl`: the growth is 91.9% in the test with NCI-H23 lung; 101% with NCI-H322M lung; 87.6% with HOP-62 NSCLC; 103% in the test with NCI-H460 lung; 92.7% in the test on HOP-92 NSCLC; 67.8% in the test on NCI-H522 lung. For the same compound, the growth with A549/ATCC NSCLC is 81.2%; with 786-0 renal, 97.2%; in the test with COLO 205 colon it was 104%; with DU-145 prostate, 97.4%; with K-562 leukemia it was 85.6%; with MALME-3M melanoma, 115%. Further, the growth was 78.2% in the test on MDA-MB-231 breast; 114% in the test with RXF 393 renal; 98.9% in the test on SF-268 CNS; 75% in the test on SF-295 CNS; 101% with SF-539 CNS; 88.2% with UACC-257 melanoma. Besides, the growth in the test with M14 melanoma is 93.1%.
In the case of `CCCn1cc(/C=N\N=C2\C(=O)Nc3ccc(C)cc32)c2ccccc21`, the growth with NCI-H23 lung is 48%; with NCI-H322M lung, 47.8%; in the test with HOP-62 NSCLC, 75.3%; with NCI-H460 lung, 32.1%; in the test on HOP-92 NSCLC, 37.4%; with NCI-H522 lung, 13.8%. Further, the growth was 63.9% with A549/ATCC NSCLC; 64.5% in the test with 786-0 renal; -16.2% (active) in the test on COLO 205 colon; 66.4% with DU-145 prostate; 17.6% in the test with K-562 leukemia; 51.7% in the test on MALME-3M melanoma. The growth in the test on MDA-MB-231 breast was 34.4%; in the test on RXF 393 renal, 11.4%; in the test on SF-268 CNS, 46.6%; in the test with SF-295 CNS it was 71.1%; in the test with SF-539 CNS, 33.9%; in the test with UACC-257 melanoma, 58.8%. Moreover, the growth in the test with M14 melanoma is 56.3%.
For the compound `CC1CCCN(CCCCCOc2ccc3oc4ccc(Cl)cc4c(=O)c3c2)C1` (configuration not stated), the growth was 78.6% in the test with NCI-H23 lung; 85.7% with HOP-62 NSCLC; 54.5% with NCI-H460 lung; 88.8% with HOP-92 NSCLC; 71.1% in the test on NCI-H522 lung; 76.1% with A549/ATCC NSCLC. For the same compound, the growth was 68.2% with 786-0 renal; 57.5% in the test with COLO 205 colon; 84.7% with DU-145 prostate; 16.8% in the test with K-562 leukemia; 52% in the test with MALME-3M melanoma; 62.3% in the test on MDA-MB-231 breast. Besides, the growth is 72% in the test with RXF 393 renal; 81.2% in the test with SF-268 CNS; 83.1% in the test on SF-295 CNS; 66.6% in the test with SF-539 CNS; -17.9% (active) with UACC-257 melanoma; -17.5% (active) with M14 melanoma.
Regarding `Cc1c(Cl)cccc1NC(=O)c1sc2nc3c(cc2c1N)COCC3`, the growth in the test with NCI-H23 lung is 36.4%; in the test on NCI-H322M lung it was 60.6%; in the test on HOP-62 NSCLC, 24.5%; with NCI-H460 lung it was 15.6%; in the test with HOP-92 NSCLC it was 36.3%; in the test with NCI-H522 lung it was 17.3%. Moreover, the growth in the test on A549/ATCC NSCLC was 45.9%; in the test with 786-0 renal, 25.9%; with COLO 205 colon, 24.1%; with DU-145 prostate, 33%; with K-562 leukemia, 13%; in the test on MALME-3M melanoma, 59.4%. For the same compound, the growth in the test on MDA-MB-231 breast is 49%; in the test with RXF 393 renal, 13.1%; in the test with SF-268 CNS it was 47.4%; in the test with SF-295 CNS, 12.9%; with SF-539 CNS it was 11.4%; in the test on UACC-257 melanoma, 47.3%. Moreover, in the test with M14 melanoma, the growth is 10.8%.
For the compound `COc1ccc2nc(-c3ccc(OC)c(OC)c3)cc(-c3nnc(SCC(=O)Nc4ccc(C(C)=O)cc4)o3)c2c1`, the growth was 104% in the test with NCI-H23 lung; 103% in the test with NCI-H322M lung; 107% in the test with HOP-62 NSCLC; 105% in the test on NCI-H460 lung; 116% in the test with HOP-92 NSCLC; 88.3% in the test on NCI-H522 lung. Further, the growth is 94% with A549/ATCC NSCLC; 101% in the test on 786-0 renal; 116% with COLO 205 colon; 108% in the test with DU-145 prostate; 99.2% with K-562 leukemia; 109% with MALME-3M melanoma. The growth in the test on MDA-MB-231 breast is 99.5%; with RXF 393 renal, 102%; with SF-268 CNS, 104%; with SF-295 CNS, 100%; in the test with SF-539 CNS it was 96%; in the test with UACC-257 melanoma, 101%. In addition, the growth with M14 melanoma is 105%.
Consider `C=C1C(=O)O[C@H]2[C@H]1CC/C(COC(=O)Nc1nc3ccccc3[nH]1)=C\CC[C@@]1(C)O[C@@H]21`, for which the growth with NCI-H23 lung is 70.9%; with NCI-H322M lung it was 105%; with HOP-62 NSCLC, 89.9%; with NCI-H460 lung it was 91.4%; in the test with HOP-92 NSCLC, 50.4%; in the test with NCI-H522 lung, -27.2% (active). The growth in the test with A549/ATCC NSCLC is 95.5%; in the test with 786-0 renal, 80%; in the test on COLO 205 colon, 17.3%; in the test with DU-145 prostate, 36.3%; in the test with K-562 leukemia, 13.5%; in the test on MALME-3M melanoma, 48.6%. For the same compound, the growth is 66.1% with MDA-MB-231 breast; 30.6% in the test with RXF 393 renal; 94.3% in the test on SF-268 CNS; 107% with SF-295 CNS; 61.1% in the test with SF-539 CNS; 76.2% with UACC-257 melanoma. For the same compound, the growth in the test on M14 melanoma was 46.4%.
`O=C1NC(c2ccc(F)cc2)N=C2C(c3ccccc3)=NOC12` (configuration not stated): the growth with NCI-H23 lung is 107%; in the test on NCI-H322M lung it was 109%; with HOP-62 NSCLC, 96.5%; with NCI-H460 lung it was 112%; with HOP-92 NSCLC it was 103%; in the test with NCI-H522 lung, 92.1%. In addition, the growth with A549/ATCC NSCLC was 90.7%; with 786-0 renal it was 96.8%; in the test with COLO 205 colon it was 116%; with DU-145 prostate it was 110%; in the test with K-562 leukemia, 105%; with MALME-3M melanoma, 112%. Moreover, the growth was 115% in the test on MDA-MB-231 breast; 105% in the test with RXF 393 renal; 107% with SF-268 CNS; 108% in the test on SF-295 CNS; 105% in the test on SF-539 CNS; 96.7% with UACC-257 melanoma. Also, the growth in the test on M14 melanoma is 110%.
